Bioassay records deposited in PubChem BioAssay by National Center for Advancing Translational Sciences (NCATS).
HTT prom inh = inhibits huntingtin promoter activity | HEK293 HTT promoter firefly luciferase reporter, 24 h | actives 0.93% (n = 48,000) | Potency, µM (series often up to 57.5 µM), inactives show top-dose activity change, negative = inhibition, actives largely listed as inhibitors | AID 1508623; also: nearly all actives have a fitted effect of over 50% in size
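Luminescence was read after Dual-Glo reagent and a 10 min room-temperature incubation. Values were normalized to vehicle (0% activity) and zero RLU (-100% activity). Reporter HEK293 cells had been exposed to compounds (up to 57.5 uM final) for 24 h.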
NTMT1 inhibitor = NTMT1 methyltransferase inhibition. Q9BV86. NTMT1 MTase-Glo SAH luminescence, purified enzyme. Potency, µM (doses to about 114 µM), for inactives: at the top dose activity change, negative = inhibition, most hits filed as inhibitors. actives 2.5% (n = 59,000);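 also: plate controls were DMSO vehicle for no effect and no enzyme for full effect; nearly all actives have a fitted effect of over 65% in size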
Target sequence (Q9BV86 whole entry, looked up): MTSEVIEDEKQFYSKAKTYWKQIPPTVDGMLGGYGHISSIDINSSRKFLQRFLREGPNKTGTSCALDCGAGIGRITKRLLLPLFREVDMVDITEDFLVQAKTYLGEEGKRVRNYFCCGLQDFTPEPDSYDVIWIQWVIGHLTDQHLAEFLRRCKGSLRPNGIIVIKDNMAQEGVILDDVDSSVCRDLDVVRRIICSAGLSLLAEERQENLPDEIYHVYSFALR
HTT-AS act = activators of huntingtin-antisense promoter activity; HEK293 HTT-AS promoter firefly luciferase reporter, 24 h; response scale: percent change from vehicle, -100% = no light; Potency, µM (top dose mostly 57.5 µM), inactives show at the top dose activity change, positive = activation, actives largely listed as activators; AID 1508624; actives 0.24% (n = 48,000); also: nearly all actives have a fitted effect of over 55% in size
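HEK293 cells carrying firefly luciferase reporters were seeded at 2,500 per well in Opti-MEM and cultured for 24 h. They were then treated with compounds at up to 57.5 uM final for 24 h at 37 degrees C before Dual-Glo luminescence readout.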
* = called active by the depositor; ? = inconclusive; . = no result given; ! = a repeat was not active; [ ] = another dose, or the depositor's remark. Only a selection was taken, and hits are over-represented in it overall. Calls follow the shape of the dose curve; as a rule, active = well fitted curve in the direction sought with a large enough effect; inconclusive = small, poorly fitted or top-dose-only effect, or another doubt; inactive = no such curve, though single readings can be large; an effect the other way counts as inactive or inconclusive. Potency is read from the fitted curve at half-maximal effect.

SMILES	HTT prom inh	NTMT1 inhibitor	HTT-AS act
COC(=O)C1=CO[C@@H](O[C@@H]2O[C@H](CO)[C@@H](O)[C@H](O)[C@H]2O)[C@@H]2C(CO)=CC[C@]12O	.	9%[29.8 µM]	.
CN1CCCN=C1/C=C/c1cccs1	-5%	50µM*!	-8%
COc1nc(N)nc2c1ncn2C1OC(CO)C(O)C1O (stereo not given)	.	24%	.
Cc1nc(NC(=O)N2CCCC2C(N)=O)sc1-c1csc(C(C)(C)C)n1 (stereo not given)	.	-4%[57.5 µM]	.
CC(=O)N1CCC[C@H]1C(=O)N[C@@H](Cc1cnc[nH]1)C(=O)N[C@@H](CO)C(=O)N[C@@H](CS)C(=O)N[C@@H](CC(N)=O)C(N)=O	.	12%	.
COc1cc(NC(=O)CSc2nc(-c3ccco3)cc(C(F)(F)F)n2)cc(OC)c1OC	13µM*	-2%	-75%
COC(=O)c1cncc(NC(=O)c2cccs2)c1	.	8%	.
Cc1cc(C)n2ncc(C(=O)NCc3ccco3)c2n1	.	-2%	.
CSC[C@H]1CN(Cc2c[nH]c3c(N)ncnc23)C[C@@H]1O	.	-2%	.
CN1CCN(C(=O)c2ccc3c(c2)N(Cc2ccc(Cl)cc2)C(=O)c2ccccc2S3(=O)=O)CC1	-9%	30%	-16%
CN(C)c1cc(NC(=O)CNC(C)(C)C)c(O)c2c1C[C@H]1C[C@H]3[C@H](N(C)C)C(=O)C(C(N)=O)=C(O)[C@]3(O)C(=O)C1=C2O	.	40µM*	.
COC(=O)c1scc(-c2ccc(C)cc2)c1S(=O)(=O)Nc1cc(OC)c(OC)c(OC)c1	7%	89µM*	-3%
O=[S+]([O-])(Nc1ccc(-c2nc3ccccc3[nH]2)cc1)c1ccc2c(c1)OCO2	.	-12%	.
COc1ccccc1N1CCN(CC(O)COc2ccc(C)cc2C(C)(C)C)CC1 (stereo not given)	?	?	-27%
CCOc1ccc(-c2cc(CCCC(=O)NCCc3ccc(OC)c(OC)c3)no2)cc1	?	?	-81%
Cc1ccc(OCCn2c(CCNC(=O)CCN3CCCCC3)nc3ccccc32)cc1	.	0%[57.5 µM]	.
COc1cc(C(=O)NC(c2ccc(Cl)cc2)c2cc(Cl)c3cccnc3c2O)cc(OC)c1OC (stereo not given)	5µM*	5%	-61%
C/C=C(\C)C(=O)O[C@H]1C=CC(=O)O[C@H]1/C=C/[C@H](O)[C@@H](C)O	.	2%[57.5 µM]	.
Nc1cccc2c1CN([C@H]1CCC(=O)NC1=O)C2=O	.	12%	.
COc1ccc(C2C=C(c3ccc(Cl)cc3)Nc3nc(-c4ccc(Cl)cc4)nn32)cc1 (stereo not given)	25µM*	25%	-92%
COc1ccc(NS(=O)(=O)c2ccc3c(c2)CC(C)N3C(=O)C2CCC2)cc1OC (stereo not given)	1.8µM*	7%	-50%
Cc1oc(-c2cccc(Cl)c2)nc1CN1CCC(C(=O)NCCCN2CCN(c3ccc(F)cc3)CC2)CC1	?	?	-46%
COc1cccc(CNc2ccc(S(=O)(=O)Nc3ncc(C)s3)cc2)c1O	.	-1%	.
Cc1cc(C)cc(NC(=O)c2cc(S(=O)(=O)N3CCC(C)CC3)cn2C)c1	-20%	89µM*	-26%
COc1cccc(C2CC(=O)N3CN(C4CCCCC4)CSC3=C2C#N)c1 (stereo not given)	-20%	11µM*	-16%
SMILES	HTT prom inh	NTMT1 inhibitor	HTT-AS act
CC(C)c1ccccc1-c1ncc(F)c(NCc2ccc(-c3cccnc3)s2)n1	.	3%[57.5 µM]	.
CC(C)c1ccc(NC(=O)c2cc(S(=O)(=O)NC3CCCCC3)ccc2F)cc1	?	-2%	-22%
Oc1ccc(C(O)CNCCCCCCNCC(O)c2ccc(O)c(O)c2)cc1O (stereo not given)	-6%	35µM*	-12%
c1cncc(-c2ccc(CNc3nc(C4CCCC4)nc4ccccc34)cc2)c1	.	9%	.
Cc1ccc(NC(=O)c2cccn2-c2nnc(N3CCCCC3)s2)cc1Cl	-18%	79µM*	-16%
CC(=O)Nc1sc2c(c1-c1cccnc1)CCNC2	.	22%	.
CCOCCCNC(=O)c1c[nH]c2ccc(S(=O)(=O)Nc3cccc(Cl)c3C)cc2c1=O	-22%	89µM*	-27%
COc1ccc(C(=O)Nc2ccc(S(=O)(=O)N(Cc3ccccc3)c3ccccc3)cc2)cc1	5µM*	15%	-38%
Cc1cccc(Cn2c(-c3ccccc3)nc3ccccc32)c1	2%	-2%	-23%
COC(=O)c1c(C)oc2ccc(N(C(=O)c3ccncc3)S(=O)(=O)c3ccc(Br)cc3)cc12	?	-1%	-11%
COc1cc2c(cc1O)CCC1C2CC[C@@]2(C)C1CC[C@@H]2O (stereo not given in full)	-16%	?	-34%
CCOc1ccc(-c2cn3c(n2)sc2cc(C(=O)NCCCN4CCCCC4)ccc23)cc1	?	50µM*	-18%
COc1c2c(c(CO)c3c1C(=O)OC3)OC1(C)CCC3(O)C(C)(C)OC(=O)CCC3(C)C1C2 (stereo not given)	.	1%[29.8 µM]	.
CN(C)CCNC(=O)NC[C@H]1CC[C@@H]2[C@H](O1)c1cc(C(F)(F)F)ccc1N[C@H]2c1ccccc1	.	-14%	.
CCOC(=O)c1oc2c(c1C)-c1nn(Cc3ccc(Cl)cc3)cc1CC2	?	-14%	-38%
Cc1ccc(CCNC(=O)c2cc3c(s2)-c2ccccc2OC3)cc1	?	-17%	-34%
Cc1nc(-c2ccc(C)c(S(=O)(=O)N3CCC(C(=O)Nc4ccc(Cl)cc4)CC3)c2)no1	?	12%	-67%
Cc1ccc(OCCn2c3c(c4ccccc42)CN(C(=O)C2CCCCC2)CC3)cc1	.	3%[57.5 µM]	.
Nc1nc(Nc2ccc3c(c2)CC[C@@H](N2CCCC2)CC3)nn1-c1cc2c(nn1)-c1ccccc1CCC2	.	35µM*	.
FC(F)(F)c1ccccc1-c1nc(NCc2ccc(-c3ccccc3)cc2)c2ccccc2n1	.	11%	.
COc1ccc(-n2c(SCC(=O)NCc3ccc(C)cc3)nc3n[nH]c(C)c3c2=N)cc1	-5%	2%	-22%
Cc1cc(C)c(NC(=O)CSc2nccn2Cc2ccco2)c(C)c1	44%	5%	5µM*
O=C(Cc1ccccc1)Nc1ccc(S(=O)(=O)Nc2nccs2)cc1	.	4%[57.5 µM]	.
Cc1cc(=O)n(CC(=O)N2CCN(c3ccccc3F)CC2)c2c1c(C)nn2C	20µM*	-4%	-54%
COc1cccc(CCN2C(=O)c3ccccc3NC2c2ccc(OC)c(COc3c(C)cc(NC(C)=O)cc3C)c2)c1 (stereo not given)	.	16%	.
SMILES	HTT prom inh	NTMT1 inhibitor	HTT-AS act
c1csc(-c2nc3ccccn3c2Nc2ccc3c(c2)OCCO3)c1	6%	?	13%
Oc1cccc(Nc2cc(-c3ccccc3)ncn2)c1	49%	40µM*	?
Cc1nc(C)c(-c2ccc(SCC(=O)Nc3ccc(Cl)c(Cl)c3)nn2)s1	18µM*	13%	-32%
CNC[C@H](O)c1ccc(O)c(O)c1	-12%[116 µM]	55µM*!	-20%[116 µM]
COc1cc(/C=C2\C(=O)Nc3ccccc32)ccc1O	.	79µM*	.
CC(=O)N1c2ccc(S(=O)(=O)Nc3ccc(C)c(C)c3)cc2CC1C (stereo not given)	.	14%	.
Cc1cc(C)cc(Nc2cc(-c3ccccc3)nc(C)n2)c1	?	-1%	-26%
